# A selection: hits, their analogues and other compounds. The true share with any hit is near 7%.
# PI5P4K alpha inh – qHTS for Inhibitors of phosphatidylinositol 5-phosphate 4-kinase (PI5P4K) | Phosphatidylinositol 5-phosphate 4-kinase type-2 alpha (Homo sapiens), P48426 | PI5P4Kalpha enzyme, ADP-Glo luminescence, 60 min; stronger effect = lower value | max response, % | hit rate 1.2% among 330,000; active = max response of -50% or lower; inconclusive = between -30% and -50%; inactive = -30% or higher; note: value at the top dose of about 77 µM; % is set by controls: 0 for no effect and ±100 for the full control effect
#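 Human PI5P4Kalpha with substrate in 0.038 M HEPES pH 7.4, 0.28 mM EGTA, 0.1% CHAPS, 5% DMSO; reaction started with 5 microM ATP (final), 60 min at room temperature. ADP formed read by ADP-Glo luminescence.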
# PLK1 PBD inh – qHTS for Inhibitors of PLK1-PDB (polo-like kinase 1 - polo-box domain): Primary Screen; Serine/threonine-protein kinase PLK1 (Homo sapiens), P53350; Plk1 PBD binding of FITC phosphopeptide, fluorescence polarization; Potency, µM, for the others: max response, negative = inhibition, actives largely listed as inhibitors; hit rate 2.8% among 360,000; AID 720504, 2013; note: potency is the fitted concentration of half-maximal effect; series mostly up to about 57 µM; % is set by controls: 0 for no effect and ±100 for the full control effect; nearly all actives have a fitted effect of over 65% in size
# GCN5L2 inh – qHTS Assay for Inhibitors of GCN5L2 | Potency, µM (highest dose often 58.9 µM), for the others: at the top dose activity change, negative = inhibition, hits mostly inhibitors | Histone acetyltransferase KAT2A (Homo sapiens), Q92830 | hit rate 0.21% among 390,000 | AID 504327, 2011 | GCN5L2 HAT assay, ThioGlo1 CoA-SH fluorescence; note: potency is the fitted concentration of half-maximal effect; % is set by controls: 0 for no effect and ±100 for the full control effect
#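 Fluorescence readout, Ex340nm/Em540nm: ThioGlo1 (50uM final) reacts with free CoA thiol released as 20nM GCN5L2 acetylates H3(1-25) peptide (75uM) using acetyl-CoA (70uM). Compound and enzyme sat 15 min beforehand; 20 min room-temperature reaction.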
# JMJD2A Tudor inh – qHTS Assay for Inhibitors of JMJD2A-Tudor Domain | Lysine-specific demethylase 4A (Homo sapiens), O75164 | AlphaScreen JMJD2A-Tudor / H3K4me3 peptide binding | Potency, µM (series often up to 114 µM), for inactives: at the top dose activity change, negative = inhibition, most hits filed as inhibitors | hit rate 4.4% among 390,000 | AID 504339, 2011; note: potency is the fitted concentration of half-maximal effect; % is set by controls: 0 for no effect and ±100 for the full control effect; nearly all actives have a fitted effect of over 50% in size
# Target sequence (O75164 whole entry, looked up, the tested form may be a part): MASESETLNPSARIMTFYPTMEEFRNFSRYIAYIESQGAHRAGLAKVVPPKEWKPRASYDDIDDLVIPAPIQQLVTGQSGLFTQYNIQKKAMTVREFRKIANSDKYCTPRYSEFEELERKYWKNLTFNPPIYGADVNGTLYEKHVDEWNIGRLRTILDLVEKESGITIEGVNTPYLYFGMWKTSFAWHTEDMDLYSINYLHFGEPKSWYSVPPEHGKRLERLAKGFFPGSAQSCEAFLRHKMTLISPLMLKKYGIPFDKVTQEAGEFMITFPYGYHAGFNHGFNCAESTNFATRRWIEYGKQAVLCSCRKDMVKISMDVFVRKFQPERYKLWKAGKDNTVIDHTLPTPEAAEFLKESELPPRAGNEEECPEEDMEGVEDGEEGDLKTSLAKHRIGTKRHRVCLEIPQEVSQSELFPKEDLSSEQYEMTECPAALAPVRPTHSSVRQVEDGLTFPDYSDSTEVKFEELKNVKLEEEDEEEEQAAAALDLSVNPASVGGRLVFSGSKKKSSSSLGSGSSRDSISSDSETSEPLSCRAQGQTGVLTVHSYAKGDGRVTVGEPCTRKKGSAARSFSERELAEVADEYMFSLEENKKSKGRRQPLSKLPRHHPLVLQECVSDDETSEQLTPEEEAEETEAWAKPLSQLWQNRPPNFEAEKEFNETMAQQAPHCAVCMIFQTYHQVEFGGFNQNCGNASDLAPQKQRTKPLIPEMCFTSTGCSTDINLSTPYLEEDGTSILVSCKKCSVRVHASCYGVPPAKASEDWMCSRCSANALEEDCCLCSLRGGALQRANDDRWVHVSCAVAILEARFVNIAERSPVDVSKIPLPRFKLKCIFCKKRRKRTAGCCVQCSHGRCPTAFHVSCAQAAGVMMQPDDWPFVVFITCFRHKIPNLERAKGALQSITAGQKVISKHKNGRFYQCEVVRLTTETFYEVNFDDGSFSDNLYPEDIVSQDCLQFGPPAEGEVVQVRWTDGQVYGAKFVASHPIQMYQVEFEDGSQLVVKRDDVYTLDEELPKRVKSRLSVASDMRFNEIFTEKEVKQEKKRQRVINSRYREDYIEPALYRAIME
# BAZ2B inh – qHTS Assay for Inhibitors of BAZ2B; Bromodomain adjacent to zinc finger domain protein 2B (Homo sapiens), Q9UIF8; AlphaScreen BAZ2B-H3K14Ac peptide displacement; hit rate 4.4% among 360,000; Potency, µM (series often up to 114 µM), for the others: at the top dose activity change, negative = inhibition, actives largely listed as inhibitors; note: potency is the fitted concentration of half-maximal effect; % is set by controls: 0 for no effect and ±100 for the full control effect; nearly all actives have a fitted effect of over 60% in size
#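 In this displacement format the biotinylated H3(5-23) peptide acetylated at Lys14 serves as ligand at 50 nM, with BAZ2B at 50 nM in PBS pH 7.4 containing 0.01% Tween-20. Donor and acceptor beads are 10 ug/mL final.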
# HP1b binding inh – HTS for Inhibitors of HP1-beta Chromodomain Interactions with Methylated Histone Tails; Potency, µM (doses to about 114 µM), without a hit: at the top dose activity change, negative = inhibition, usual class: inhibitors; Chromobox protein homolog 1 (Homo sapiens), P83916; hit rate 0.56% among 390,000; AlphaScreen HP1-beta / biotin-H3K9me3 peptide binding; AID 540317, 2011; note: potency is the fitted concentration of half-maximal effect; nearly all actives have a fitted effect of over 70% in size
#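 HP1-beta protein (50 nM final) preincubated 30 min at room temperature with biotinylated H3(1-18)K9me3 peptide (50 nM) in PBS pH 7.4, 0.01% Tween-20, then compound added for 30 min. AlphaScreen streptavidin donor/nickel chelate acceptor beads (10 ug/mL final), 30 min dark, luminescence read.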
# The depositor's hits bear a star; u = inconclusive; x = no result given; [ ] = another dose, or the depositor's remark. Unless noted, calls come from the whole dose curve; as a rule, active = well fitted curve in the direction sought with a large enough effect; inconclusive = small, poorly fitted or top-dose-only effect, or another doubt; inactive = no such curve, though single readings can be large; an effect the other way counts as inactive or inconclusive.
SMILES,PI5P4K alpha inh,PLK1 PBD inh,GCN5L2 inh,JMJD2A Tudor inh,BAZ2B inh,HP1b binding inh
CC(C)CNC(=O)C1CCN(Cc2ccc(OCc3ccccc3)cc2)CC1,7,4%,0%,1.1µM*,u,u
CC(=O)c1ccc(NC(=O)CC(NCCC2=CCCCC2)C(=O)O)cc1 (configuration not stated),0,-4%,1%,13µM*,-6%,-15%
O=C(O)c1ccc(NC2=C(N3CCOCC3)C(=O)c3ccccc3C2=O)cc1,5,-12%,-3%,-17%,u,13%
CCCn1c(Cc2ccccc2)n[nH]c1=S,-9,-4%,0%,7.1µM*,2%,5%
O=C(Nc1cccc(-c2cccc(Cl)c2)c1)C1CCN(Cc2ccccn2)CC1,0,-1%,-11%,-31%,6%,46%
CC(C)C(=O)N(Cc1ccc2c(c1)OCO2)Cc1ccccn1,x,-8%,-1%,56µM*,u,2%
CCC(C(=O)NC1CCCCCC1)n1nc(C)c2c(C)n(-c3ccccc3)nc2c1=O (configuration not stated),0,30µM*,-5%,u,-22%,4%
O=C(/C=C/c1ccccc1)NC(NC(=S)Nc1cccc(Cl)c1)C(Cl)(Cl)Cl (configuration not stated),-16,-29%,4%,-8%[57.1 µM],10%,48%
COc1ccc(C=C2SC(=S)N(CCCC(=O)Nc3ccc(C(=O)O)c(O)c3)C2=O)cc1OC,-18,15%,x,x,x,x
O=[N+]([O-])c1cc(C(F)(F)F)ccc1NCCNC(=S)Nc1ccc(Cl)cc1,x,-11%,2%,u,20µM*,-24%
O=C(Nc1ccc(Cl)cc1Cl)c1cccc(N2C(=O)C=CC2=O)c1,-51*,1.9µM*,-14%,3.2µM*,4%,u
CCOC(=O)c1sc(NC(C)=O)nc1C,x,27µM*,-2%,-13%,1%,u
COCCn1nnnc1C(c1ccccc1)N1CCN(c2ccccc2)CC1 (configuration not stated),-3,-5%,-3%,u,50µM*,13%
CCOC(=O)c1oc2cccc(O)c2c1C,0,-3%,-6%,-4%,7%,-8%
O=C(O)/C=C/C(=O)NCc1csc2ccccc12,1,0%,-1%,-7%,-2%,32%
COc1ccc(C(=O)NCC2(c3ccccc3)CCOCC2)cc1[N+](=O)[O-],-19,12µM*,-3%,32µM*,-2%,u
O=C(NCc1n[nH]c(=S)n1-c1cccc(Cl)c1)c1ccc(S(=O)(=O)N2CCCC2)cc1,x,-8%,6%,89µM*,u,19%
COc1ccc2nc(S(=O)Cc3ncc(C)c(OC)c3C)[nH]c2c1 (configuration not stated),u,24µM*,u,28µM*,32µM*,14µM*
CCOc1cc(Br)cc(/C=C2\SC(=Nc3ccccc3)NC2=O)c1O,-62*,u,-9%,-31%,-37%,12%
COc1ccc(C(C)(C)C)cc1NC(=O)C1=CC=CN2CCS(=O)(=O)N=C12,-4,2%,-3%,-10%,x,32%
CCN(CC)C(=O)CSc1nc2c(sc(=S)n2-c2ccccc2)c(=O)n1Cc1ccco1,x,24µM*,-3%,-28%,56µM*,-31%
CCCCSc1nc(CCC)cc(=O)[nH]1,-2,-2%,-9%,-11%,0%,21%
Cc1cc2oc(C(=O)N(Cc3ccccc3F)C3CCS(=O)(=O)C3)c(C)c2cc1Cl (configuration not stated),x,x,1%,-20%,-19%,36%
NC(=O)c1ncn([C@@H]2O[C@H](CNCc3cc(Br)ccc3OCc3ccccc3)[C@@H](O)[C@H]2O)n1,0,-16%,x,-18%,x,15%
O=C(/C=C/c1ccccc1)NCCSCc1ccccc1,-14,30µM*,-4%,u,7%,u
SMILES,PI5P4K alpha inh,PLK1 PBD inh,GCN5L2 inh,JMJD2A Tudor inh,BAZ2B inh,HP1b binding inh
CN(C)c1ccc(/C=C/c2nc3ccccc3s2)cc1,2,1%,1%,20µM*,32µM*,40µM*
O=C(NCCc1ccc(F)cc1)N1CCOCC1,-4,21µM*,6%,-33%[57.1 µM],5%,-10%
Cc1cc(C)c2c(-n3cccc3)c(C(=O)NCCc3ccccc3)sc2n1,x,x,-2%,-25%,-11%,0%
Cc1ccc([N+](=O)[O-])cc1S(=O)(=O)N1CCC(C)CC1,-2,38µM*,-2%,-14%[11.4 µM],-31%,u
c1ccc2c(c1)CCN(C1=Nc3cccc4cccc1c34)C2,4,-13%,-3%,u,32µM*,u
O=c1nc2ccccc2c(NS(=O)(=O)c2ccc(Cl)cc2)n1-c1ccccc1,0,u,3.2µM*,56µM*,-1%,-15%
CCOC(=O)[C@]12Cc3c(cc(OC)c(OC)c3OC)[C@H]1N(Cc1ccccc1)C(=O)c1cc(F)c(F)cc12,6,u,x,x,x,x
COc1ccc(C(=O)Nc2c(O)ccc3ccccc23)cc1,-22,u,x,79µM*,x,u
O=S(=O)(Nc1ccc(Cl)cc1)c1cccc2nsnc12,-9,30µM*,-2%,u,-33%,-2%
Cc1ccccc1CN(C)C(=O)COC(=O)CSc1ccc([N+](=O)[O-])cc1,-2,-20%,-24%,-29%,-4%,2%
Cc1cc2[nH]c(=O)c(=O)[nH]c2cc1S(=O)(=O)N(C)C1CCCCC1,2,-12%,-5%,3.5µM*,1%,36%
Cn1c(-c2ccc(S(=O)(=O)N3CCCC3)cc2)csc1=Nc1ccc(Cl)c(Cl)c1,x,x,-15%,50µM*,-29%,u
Cc1ccc(S(=O)(=O)N2CCCCC2)cc1C(=O)NCC1CCCO1 (configuration not stated),4,-5%,-1%,2%,-2%,18%
COc1cc(/C=N/NC(=O)CCN2CCN(C)CC2)cc2c1OCO2,-4,-7%,-7%,0.79µM*,-12%,u
Cc1ccc(NC(=S)N/N=C/c2cccn2Cc2ccccc2F)cc1,4,-22%,17%,u,28µM*,26%
CC(C)c1ccc(N2C(=O)CS(=O)(=O)C23C(=O)N(Cc2cccc(F)c2)c2ccccc23)cc1 (configuration not stated),x,x,-10%,-29%,1%[57.1 µM],-6%
NNC(=O)CSc1cccc2cccnc12,-2,-5%,-7%,-10%,-25%,39%

# From PubChem BioAssay
